# Measured values from PMC4336329 (PLoS ONE, 2015).
# Among all 310,000 compounds or so, about 14,000 (4.5%) showed an effect of 50% or more. Effects have a minus sign here. The full list was thinned out, with strong results kept by preference.
# Molecular target: human ether-à-go-go-related gene (hERG) potassium channel (human, UniProt Q12809)
# Assay: primary screen, population patch clamp on CHO cells stably expressing hERG; higher = less effect of the substance
# 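Also: peak tail current of the secondary pulse compared with the same well before compound.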
# Sequence of human ether-à-go-go-related gene (hERG) potassium channel (Q12809 whole entry, looked up): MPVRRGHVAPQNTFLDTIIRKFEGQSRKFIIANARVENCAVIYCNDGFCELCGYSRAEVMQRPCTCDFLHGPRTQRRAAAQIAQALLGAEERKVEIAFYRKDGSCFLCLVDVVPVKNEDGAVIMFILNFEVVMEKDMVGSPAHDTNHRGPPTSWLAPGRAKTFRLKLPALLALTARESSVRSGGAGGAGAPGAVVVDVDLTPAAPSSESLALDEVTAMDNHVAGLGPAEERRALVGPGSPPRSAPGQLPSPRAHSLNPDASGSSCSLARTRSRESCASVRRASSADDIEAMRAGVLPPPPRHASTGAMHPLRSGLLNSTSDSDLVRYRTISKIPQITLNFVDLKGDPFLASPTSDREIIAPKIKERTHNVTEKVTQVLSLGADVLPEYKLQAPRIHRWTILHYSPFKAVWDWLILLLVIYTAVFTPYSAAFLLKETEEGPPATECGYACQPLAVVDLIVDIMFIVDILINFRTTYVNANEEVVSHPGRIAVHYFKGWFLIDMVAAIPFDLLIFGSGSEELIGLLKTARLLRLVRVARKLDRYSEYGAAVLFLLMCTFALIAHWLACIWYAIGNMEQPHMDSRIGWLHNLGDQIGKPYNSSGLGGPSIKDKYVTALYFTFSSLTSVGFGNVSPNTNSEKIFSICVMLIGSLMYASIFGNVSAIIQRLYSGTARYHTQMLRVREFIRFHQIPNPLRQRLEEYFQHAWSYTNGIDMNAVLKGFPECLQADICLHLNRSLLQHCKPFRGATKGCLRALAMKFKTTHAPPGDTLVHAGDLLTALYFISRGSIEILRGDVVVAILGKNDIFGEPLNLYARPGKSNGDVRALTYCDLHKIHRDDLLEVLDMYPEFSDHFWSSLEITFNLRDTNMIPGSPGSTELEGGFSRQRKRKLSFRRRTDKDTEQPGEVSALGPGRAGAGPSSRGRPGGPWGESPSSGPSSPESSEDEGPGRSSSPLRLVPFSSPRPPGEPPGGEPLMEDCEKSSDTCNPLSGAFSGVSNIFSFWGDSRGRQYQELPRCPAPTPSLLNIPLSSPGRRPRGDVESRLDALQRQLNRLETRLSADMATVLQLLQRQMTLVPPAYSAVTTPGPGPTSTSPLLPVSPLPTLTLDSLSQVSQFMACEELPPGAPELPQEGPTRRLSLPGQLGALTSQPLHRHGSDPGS
row,SMILES,"hERG current change (%, negative = inhibition) at 10uM [%]"
1,COc1ccc(NC(C)=O)cc1NC(=O)CN1CCN(C(=O)c2ccco2)CC1,13.9
2,O=C(NCCc1ccccc1)C1CCN(S(=O)(=O)N2CCCCC2)CC1,2.19
3,Cc1cc(=O)oc2cc(OCC(=O)N3C[C@H]4C[C@@H](C3)c3cccc(=O)n3C4)ccc12,1.52
4,O=C(c1ccccc1F)N1CCN(c2ccccc2F)CC1,-2.08
5,CC(C)Nc1oc(-c2cccc3ccccc23)nc1C#N,2.18
6,CCC(=O)NC(=S)N1CCN(c2ccc([N+](=O)[O-])cc2Cl)CC1,-26.4
7,O=C(c1ccc(NS(=O)(=O)c2ccccc2)cc1)N1CCN(Cc2ccc3c(c2)OCO3)CC1,-63.8
8,CCOc1ccc(OCCCCNCCN)cc1.O=C(O)C(=O)O,5.79
9,CN1CCN(CCCOc2ccc(-c3ccccc3)cc2)CC1.Cl,-69.1
10,Cc1ccc(Nc2cc(C)c3c(O)cccc3n2)cc1C.Cl,19
11,Cn1c(=O)[nH]c(=O)c2c1nc(Br)n2CCCCSc1nc2ccccc2o1,-55.6
12,Cc1ccc(C(OC(=O)c2ccco2)C(=O)NC(C)(C)C)cc1 (stereo not drawn),10.8
13,CCN(CC(=O)NCc1ccc(Cl)cc1)C(=O)CSCC(=O)Nc1ccc(C)cc1,-77.9
14,C[C@H](NC(=O)c1cc2cc(Cl)ccc2n1C)C(=O)N1CCC[C@H]1C(=O)O,13.7
15,COc1cc(NS(=O)(=O)c2ccc(NC(=O)C3CCCO3)cc2)nc(OC)n1 (stereo not drawn),6.87
16,CC1=NN(C(=O)c2c(Br)cnn2C)C(O)(C(F)(F)F)C1 (stereo not drawn),-24.6
17,CC(=O)Nc1cccc(C(=O)OC(C)C(=O)NC(=O)NC2CCCCC2)c1 (stereo not drawn),3.89
18,Cc1cccc(C)c1NC(=O)C1CCCN1S(=O)(=O)c1ccccc1 (stereo not drawn),4.4
19,COc1ccc(-n2c(C)nc3cc(C(=O)N4CCOCC4)ccc32)cc1,-14.1

row,SMILES,"hERG current change (%, negative = inhibition) at 10uM [%]"
1,Cc1ccc(NC(=O)CCCNC(=O)c2ccc(Cl)cc2)cc1S(=O)(=O)N1CCOCC1,-17.9
2,Cc1ccc(S(=O)(=O)c2cc3c(=O)n4ccccc4nc3n(CCCN3CCOCC3)c2=N)cc1C,-36.8
3,CCCN1C2CCCC1CC(NC(=O)c1ccccc1OCC)C2 (stereo not drawn),-47.2
4,COC(=O)C1CN(C(=O)COc2ccc(Cl)cc2Cl)c2ccccc2O1 (stereo not drawn),-2.51
5,Cn1c(CNC(=O)c2cccs2)nnc1SCC(=O)Nc1ccc(Cl)cc1,-35.4
6,CSCCC(C)N1CCC(Oc2ccc(C(=O)N3CCCC3)cc2)CC1 (stereo not drawn),-31.3
7,O=C(O)c1cc(-c2ccc(/C=C3\NC(=O)N(c4ccc(Cl)cc4)C3=O)o2)ccc1Cl,7.5
8,CC(C)CC(COCc1ccc([N+](=O)[O-])cc1)N1CCN(C(=O)c2ccc(C(F)(F)F)cc2)CCC1=O (stereo not drawn),-67.1
9,CC1=C(C(=O)Nc2ccccn2)C(c2ccccc2Cl)NC(=S)N1 (stereo not drawn),10.1
10,O=C(NNS(=O)(=O)c1ccccc1)C(O)(c1ccccc1)c1ccccc1,7.23
11,O=C(CCC1CCCN(c2ncccn2)C1)NCc1ccc(F)c(F)c1 (stereo not drawn),-40.8
12,CC1(C)CC(=O)C=C(NC2=CC3OC(c4ccccc4)OCC3OC2=O)C1 (stereo not drawn),-0.196
13,CC(C)C(CO)N1CCN(Cc2ccccc2)CCC1=O (stereo not drawn),4.74
14,O=C(c1cc2ccccc2oc1=O)N1CCN(Cc2ccc3c(c2)OCO3)CC1,-53.7
15,CCSc1ccccc1C(=O)N1CCCC1,-5.81
16,O=C(CN1CCCC1)Nc1ccc(S(=O)(=O)N2CCCCC2)cc1,4.2
17,CCCCCCCC1c2c(c(C)c(C)oc2=O)Oc2c(C)c(C)oc(=O)c21,11.9
18,COc1ccc(CCNCc2c(OC)ccc3ccccc23)cc1OC.Cl,-44.6
19,CCCCC(C(=O)O)C(C)CC(=O)NNC(=O)c1ccco1 (stereo not drawn),13.2

row,SMILES,"hERG current change (%, negative = inhibition) at 10uM [%]"
1,O=C1OC(Nc2ccccn2)c2ccccc21 (stereo not drawn),-5.61
2,CN(Cc1ccccc1)C(=S)Nc1ccc(OC(F)F)cc1,-21.2
3,Br.C=CCn1c(=N)n(CC(=O)c2cccc([N+](=O)[O-])c2)c2ccccc21,-56.7
4,CCOc1ccc(NC(=O)NCCCn2c(C)nc3cc(C)c(C)cc32)cc1,-55.5
5,CCN1CCCC1Cn1cnc2c([nH]c3ccc(OC)cc32)c1=O (stereo not drawn),-66.1
6,Cc1nc2ccccc2c(=O)n1NC(=O)c1cccc(Cl)c1,13
7,O=C(Nc1ccccc1N1CCN(C(=O)c2ccc(Cl)cc2)CC1)c1cccc(F)c1,-78.9
8,CCOc1ccc(NC(=O)COC(=O)c2c(OC)cccc2OC)cc1,-1.27
9,COc1ccc(-c2nc(CC(=O)O)cs2)cc1,6.7
10,CCCCC(CC)C(=O)Nc1cc(C(=O)NCc2ccc(C)cc2)ccc1N1CCC2(CC1)CC(c1ccccc1)=NO2 (stereo not drawn),2.86
11,S=C(NCc1cccnc1)Nc1cccc2ccccc12,-9.3
12,CC1CCN(C(=O)COc2ccc(S(=O)(=O)N3CCOCC3)cc2)CC1,-1.39
13,O=C(c1ccco1)N1CCN(C(=O)c2cc3c(s2)-c2ccccc2OC3)CC1,-63.9
14,CC(=NCCCn1ccnc1)c1c(-c2ccccc2)[nH]n(-c2nc3ccccc3s2)c1=O,-70.8
15,COc1ccccc1C(=O)N1CCN(c2nc3cc(C)c(C)cc3cc2C#N)CC1,-2.28
16,Cl.OC(COCc1cccs1)CN1CCCCCC1 (stereo not drawn),-21.9
17,COc1ccc2c(C)cc(SCc3c(C)noc3C)nc2c1,-17
18,CCOc1cc(CN2CCN(C(=O)c3ccco3)CC2)ccc1OC,-28.7
19,CCOc1ccc(NC(=O)COc2nsnc2N2CCCCC2)cc1,21.6
